The full list was thinned out, with hits kept by preference.
Cycloheximide cs – counter-screen for Shiga toxin inhibitors: cycloheximide protein synthesis inhibition; max response, %; cell reporter, cycloheximide protein synthesis inhibition counterscreen; AID 2314; 300,000 compounds, 12% hits; in the data active = max response mostly above about 13%, no sharp cut-off; inactive = mostly below about 14%; also: read at 38.3 µM for the half of the compounds with a filed dose
NS1 function inh – inhibitors of influenza NS1 protein function; Potency, µM (doses to about 46.1 µM); 270,000 compounds, 0.4% hits; AID 2326; calls by dose curve; also: actives are rising curves; nearly all actives have a fitted effect of over 50% in size
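Read-out: OD600 growth recovery of NS1-expressing budding yeast. Cells grown overnight at 30C in -URA glucose medium, washed, resuspended and diluted 1:100 in 2% galactose assay medium, pH 6.0. Same strain lacking NS1 served as positive control.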
AmpC inh detg – blocks E. coli AmpC beta-lactamase in detergent assay; P00811; AmpC hydrolysis of nitrocefin, absorbance 480 nm, 0.01% Triton; Potency, µM (doses to about 114 µM), most hits filed as inhibitors; 370,000 compounds, 0.041% hits; AID 485294; also: nearly all actives have a fitted effect of over 25% in size
Target sequence (P00811 whole entry, looked up): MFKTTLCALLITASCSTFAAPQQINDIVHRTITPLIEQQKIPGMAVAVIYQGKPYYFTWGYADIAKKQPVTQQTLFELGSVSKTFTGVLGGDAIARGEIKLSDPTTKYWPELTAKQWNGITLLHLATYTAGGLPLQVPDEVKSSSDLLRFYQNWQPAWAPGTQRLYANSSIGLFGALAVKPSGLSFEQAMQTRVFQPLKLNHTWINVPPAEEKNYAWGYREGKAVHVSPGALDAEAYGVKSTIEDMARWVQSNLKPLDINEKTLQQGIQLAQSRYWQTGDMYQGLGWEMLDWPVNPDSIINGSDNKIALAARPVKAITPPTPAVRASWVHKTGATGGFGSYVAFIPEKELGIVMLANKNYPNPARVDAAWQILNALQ
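AmpC (5.3 nM in the dispensed reagent) in 20 mM phosphate pH 7.0 with 0.01% (detergent screen) or 0.0001% Triton X-100 was preincubated with compounds for 15 min at room temperature. Nitrocefin was then added from an 800 uM solution, and hydrolysis was followed at 480 nm.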
Shiga toxin inh – blocks Shiga toxin action in Vero cells | Vero cells, Shiga toxin protein synthesis inhibition reporter | inhibition, % at 38.7 µM | 290,000 compounds, 9.2% hits | AID 2315; in the data active = inhibition mostly above about 28%, no sharp cut-off; inactive = mostly below about 43%
AmpC inh no detg – blocks E. coli AmpC beta-lactamase in detergent-free assay | P00811 | AmpC nitrocefin hydrolysis, absorbance 480 nm, 0.0001% Triton | Potency, µM (titrated, usually from 57.1 µM), hits mostly inhibitors | 330,000 compounds, 0.52% hits; also: nearly all actives have a fitted effect of over 20% in size
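AmpC (5.3 nM in the dispensed reagent) in 20 mM phosphate pH 7.0 with 0.01% (detergent screen) or 0.0001% Triton X-100 was preincubated with compounds for 15 min at room temperature. Nitrocefin was then added from an 800 uM solution, and hydrolysis was followed at 480 nm.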
Of the large screens only hits and unclear results are named; the others gave an inactive call. Unless noted, calls follow the shape of the dose curve; as a rule, active = well fitted curve in the direction sought with a large enough effect; inconclusive = small, poorly fitted or top-dose-only effect, or another doubt; inactive = no such curve, though single readings can be large; an effect the other way counts as inactive or inconclusive.

Cc1ccc(C)c(NC(=O)C[n+]2ccccc2)c1	AmpC inh detg inconclusive
c1ccc2c(c1)nnn2-c1ncnc2sc3c(c12)CCCC3	Cycloheximide cs 14.4
FC(F)C(F)(F)C(F)(F)C(F)(F)c1cc(-c2ccccc2)n[nH]1	Cycloheximide cs 22
CCOC(=O)c1c(N/N=C/c2ccncc2)n[nH]c1C	Shiga toxin inh 50
CCCc1c(C(=O)N/N=C/C(C)=C/c2ccccc2)nnn1-c1nonc1N	none
C#CCN(Cc1ccco1)C(=O)c1cc(COc2ccc(F)cc2Cl)on1	Shiga toxin inh 47
CCc1ccc(/C=N/Nc2nn[nH]n2)cc1	none
COc1ccc(-c2csc(NC(=O)c3ccccc3Br)c2C(=O)O)cc1	none
O=C(NCc1ccc(-c2nc3ccccc3s2)cc1)c1cc2ccccc2o1	Cycloheximide cs 20, Shiga toxin inh 48
CC1CN(c2nnc(NC(=O)c3ccccc3)s2)CC(C)O1 (stereo unspecified)	Shiga toxin inh 62 (no result: NS1 function inh)
COc1ccc(-c2nnc(SCc3nnc(-c4ccccc4)o3)n2-c2ccccc2)cc1	AmpC inh detg inconclusive
NC(=O)Cc1ncc(C(F)(F)F)cc1Cl	none
CC(CC(=O)N1CCc2ccccc21)n1cccn1 (stereo unspecified)	Cycloheximide cs 27
COc1ccc(C2Nc3ccccc3NC3=C2C(=O)CC(C)(C)C3)cc1 (stereo unspecified)	Cycloheximide cs 48, Shiga toxin inh 84
COc1ccc(C2=CC(=O)OC3(CCCCC3)O2)cc1	none
C/C(=N\NC(=O)c1ccco1)c1ccc(NC(=O)c2ccccc2)cc1	Cycloheximide cs 35, Shiga toxin inh 72 (no result: NS1 function inh)
CC(=O)c1cc2c(cc1N/C(=N/S(=O)(=O)c1ccc(C)cc1)c1ccc(F)cc1)OCO2	none (no result: Cycloheximide cs, NS1 function inh, Shiga toxin inh, AmpC inh no detg)
Nc1c(-c2cccs2)cnn1-c1nc(-c2ccc(F)cc2)cs1	Cycloheximide cs 16.9, Shiga toxin inh 43.7
C/C(=N\NC(=O)c1c(Cl)cnn1C)c1ccc(NC(=O)c2ccc(Br)o2)cc1	Cycloheximide cs 40, AmpC inh detg inconclusive, Shiga toxin inh 57
Cc1cc(C(F)(F)F)n2ncc(-c3ccc(F)cc3)c2n1	none
CC1CC(C)CN(C(=O)Nc2ccccc2F)C1 (stereo unspecified)	none
CCOc1ccc(C2c3c(oc4ccc(C)cc4c3=O)C(=O)N2CCCN(C)C)cc1 (stereo unspecified)	none (no result: Cycloheximide cs, NS1 function inh, Shiga toxin inh, AmpC inh no detg)
COCCCn1c(SCC(=O)Nc2ccc(C(=O)OC)cc2)nc2ccccc2c1=O	none
Cc1ccc(C(=O)Nc2nc(=O)n(C(=O)CC(C)C)s2)cc1	none
COc1ccc(/C=C2\CCC(C3CCCC3)C2=O)cc1OC (stereo unspecified)	Cycloheximide cs 36, Shiga toxin inh 49
CC(=O)c1ccc(NC(=O)c2ccc(NC(=O)CCS(=O)(=O)c3cccs3)cc2)cc1	Cycloheximide cs 18, Shiga toxin inh 192
CC(=O)Nc1ccc(N/C=C/C(=O)c2ccccc2)cc1	Cycloheximide cs 37, AmpC inh detg inconclusive, Shiga toxin inh 53
CC(C)(C)NC(=O)COC(=O)c1ccccc1Nc1ccc(SC(F)F)cc1	Cycloheximide cs 55, Shiga toxin inh 67
Cc1cccc(N2CCN(C(=O)Cc3c(C(=O)O)c(C)cn3C)CC2)c1C	none (no result: Cycloheximide cs, NS1 function inh, Shiga toxin inh, AmpC inh no detg)
Cc1cc(C(=O)N/N=C2\CC(=O)CC(C)(C)C2)c(C)n1-c1ccccc1	Cycloheximide cs 87, NS1 function inh inconclusive, Shiga toxin inh 89
CSc1ccccc1NC(=O)c1cc(C(C)C)on1	Cycloheximide cs 50, Shiga toxin inh 117
COC(=O)c1c(C)oc2c1cc(NS(=O)(=O)c1cccs1)c1ccccc12	AmpC inh no detg 11µM
O=[N+]([O-])c1cc(S(=O)(=O)C(F)(F)F)ccc1NCC1CCCO1 (stereo unspecified)	AmpC inh detg inconclusive, Shiga toxin inh 32.4
Cc1cc(C)n2c(SCc3cccs3)nnc2n1	Cycloheximide cs 15.4, Shiga toxin inh active
O=c1c2cc(N3CCOCC3)ccc2[nH]c(=S)n1Cc1ccco1	Cycloheximide cs 11, AmpC inh detg inconclusive
Cc1ccc2nc3n(c(=O)c2c1)-c1ccccc1C(=O)NC3Cc1ccccc1 (stereo unspecified)	none (no result: Cycloheximide cs, NS1 function inh, Shiga toxin inh)
CC(=O)Nc1ccc2nc(NC(=O)c3cccnc3)sc2c1	Cycloheximide cs 26.8, Shiga toxin inh 46.3
CCN1C(=O)/C(=C\N2CCCc3ccccc32)SC1=S	none
C/C(=C\C(=O)c1ccccc1)Nc1ccc(N2CCOCC2)cc1	AmpC inh detg inconclusive
CCc1ccc(NCc2cc3cc(OC)c(OC)cc3n(CC(=O)Nc3cc(C)ccc3C)c2=O)cc1	none (no result: Cycloheximide cs, NS1 function inh, Shiga toxin inh, AmpC inh no detg)
COc1ccccc1CN(C)CC(=O)Nc1ccc(Cl)cc1F	AmpC inh detg inconclusive (no result: NS1 function inh)
CCN(CC)c1cc2c(cc1F)c(=O)c(S(=O)(=O)c1ccc(OC)cc1)cn2Cc1ccccc1	none (no result: Cycloheximide cs, NS1 function inh, Shiga toxin inh, AmpC inh no detg)
Cc1ccc(C(=O)N/N=C/c2ccoc2)cc1C	Cycloheximide cs 41, AmpC inh detg inconclusive, Shiga toxin inh 63
CCn1cnc2cc(NCc3ccncc3)ccc21	AmpC inh detg inconclusive
O=S(=O)(/C=C/c1ccccc1)N1CCN(c2ccccc2)CC1	AmpC inh detg inconclusive
C/C(CC(=O)Nc1ccc(N(C)C)cc1)=N\NC(=O)c1ccc([N+](=O)[O-])cc1	Cycloheximide cs 17.9
O=C(Nc1cccc(-c2nc3ccccc3[nH]2)c1)c1ccccc1F	none (no result: Cycloheximide cs, NS1 function inh, Shiga toxin inh, AmpC inh no detg)
Cc1nnc(SCc2nnc(-c3ccccc3Br)o2)n1-c1ccccc1	AmpC inh detg inconclusive, AmpC inh no detg 5.62µM
CCc1ccccc1NC(=O)C1CCCN(S(=O)(=O)c2ccc3[nH]c(=O)ccc3c2)C1 (stereo unspecified)	none (no result: Cycloheximide cs, NS1 function inh, Shiga toxin inh, AmpC inh no detg)
Cc1cc(C(=O)N2CCCC(N3CCN(c4cccc(Cl)c4)CC3)C2)no1 (stereo unspecified)	none
c1ccc(-c2nnc(-c3ccccc3)o2)cc1	Cycloheximide cs 31, AmpC inh detg inconclusive, Shiga toxin inh 85
Cc1ccn2cc(CNS(=O)(=O)c3cccs3)nc2c1	Cycloheximide cs 23, Shiga toxin inh 46
Cc1cc(N)c(-n2cc3c(c2-c2ccc(Br)cc2)c(=O)n(C)c(=O)n3C)cc1C	none (no result: Cycloheximide cs, NS1 function inh, Shiga toxin inh, AmpC inh no detg)
Cc1ccsc1CN(C(=O)c1oc2ccccc2c1C)C1CCS(=O)(=O)C1 (stereo unspecified)	none (no result: Cycloheximide cs, NS1 function inh, Shiga toxin inh, AmpC inh no detg)

Compound activity (PubChem)
